The text below walks through data of article PMC7862700, “An all-to-all approach to the identification of sequence-specific readers for epigenetic DNA modifications on cytosine”.

Common to all, as to experiment: DAPPL (digital affinity profiling via proximity ligation, sequencing); 10 mM Tris-HCl pH 7.5, 50 mM NaCl, 1 mM DTT, 4% glycerol, room temperature, 30 min; GST-TFs on glutathione beads, 16-mer random dsDNA library, 0.1% formaldehyde crosslink after washing; high values mean tight binding
Holding throughout (details): protein: recombinant; tags: N-terminal GST; dsDNA, one strand shown

One assay concerns the target T1, FLI1 (Homo sapiens, UniProt Q01543 1-452).
T1 sequence: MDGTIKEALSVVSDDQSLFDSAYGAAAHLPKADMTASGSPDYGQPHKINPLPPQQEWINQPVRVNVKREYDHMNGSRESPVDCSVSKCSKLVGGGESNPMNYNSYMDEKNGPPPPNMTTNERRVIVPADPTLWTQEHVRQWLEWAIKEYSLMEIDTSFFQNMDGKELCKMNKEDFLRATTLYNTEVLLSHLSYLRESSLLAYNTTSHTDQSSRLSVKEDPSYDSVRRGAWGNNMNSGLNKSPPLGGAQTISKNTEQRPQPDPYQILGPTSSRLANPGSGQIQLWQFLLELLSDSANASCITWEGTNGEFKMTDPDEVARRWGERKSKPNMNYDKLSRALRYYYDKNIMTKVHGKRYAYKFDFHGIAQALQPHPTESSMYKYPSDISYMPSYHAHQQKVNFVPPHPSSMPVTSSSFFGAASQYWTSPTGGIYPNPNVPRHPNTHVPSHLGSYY
The method in brief: (§1)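 Pools of DNA-barcoded human transcription factors, expressed in yeast as GST fusions on glutathione beads and combined with a tag-only sample, were incubated with 200 nmole of a 16-mer random double-stranded DNA library. Incubation took 30 min at room temperature in Tris/NaCl/DTT/glycerol buffer and was followed by washing, 0.1% formaldehyde crosslinking, proximity ligation (BsaI/T4 ligase, 1 h, 37 °C), PCR amplification and sequencing on an Illumina NextSeq500. Binding signal is the ratio of a hexamer's read frequency for a factor to its frequency for the tag-only sample.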

Another assay deals with T2, ELK1 (Homo sapiens, UniProt P19419 1-428).
T2 sequence: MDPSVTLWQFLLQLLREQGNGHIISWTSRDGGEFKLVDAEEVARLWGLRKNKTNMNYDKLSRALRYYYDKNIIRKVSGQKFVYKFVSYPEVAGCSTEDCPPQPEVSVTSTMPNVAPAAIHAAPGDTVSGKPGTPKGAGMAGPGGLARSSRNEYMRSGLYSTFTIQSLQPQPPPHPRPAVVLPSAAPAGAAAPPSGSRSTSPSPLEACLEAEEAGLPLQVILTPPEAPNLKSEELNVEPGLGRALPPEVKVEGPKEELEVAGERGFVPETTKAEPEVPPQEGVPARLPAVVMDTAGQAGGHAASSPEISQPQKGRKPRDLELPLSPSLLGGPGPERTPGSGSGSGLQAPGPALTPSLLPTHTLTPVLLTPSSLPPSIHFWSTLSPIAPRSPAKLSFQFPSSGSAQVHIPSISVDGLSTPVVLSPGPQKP
The method in brief:
as §1

In another assay the target is T3, GABPA (Homo sapiens, UniProt Q06546 1-454).
T3 sequence: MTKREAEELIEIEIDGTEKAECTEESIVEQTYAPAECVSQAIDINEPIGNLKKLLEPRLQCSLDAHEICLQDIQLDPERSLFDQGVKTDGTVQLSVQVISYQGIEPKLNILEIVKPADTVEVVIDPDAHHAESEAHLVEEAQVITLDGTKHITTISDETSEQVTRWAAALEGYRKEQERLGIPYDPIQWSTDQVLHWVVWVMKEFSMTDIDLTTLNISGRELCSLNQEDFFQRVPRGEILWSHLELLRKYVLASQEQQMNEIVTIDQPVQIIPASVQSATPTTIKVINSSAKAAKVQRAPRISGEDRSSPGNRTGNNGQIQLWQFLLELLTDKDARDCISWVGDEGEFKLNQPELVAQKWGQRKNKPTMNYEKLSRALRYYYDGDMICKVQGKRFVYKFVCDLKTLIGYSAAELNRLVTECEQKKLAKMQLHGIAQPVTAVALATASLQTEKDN
In outline: as §1

A further assay has as its target T4, ERG (Homo sapiens, UniProt P11308 1-479).
T4 sequence: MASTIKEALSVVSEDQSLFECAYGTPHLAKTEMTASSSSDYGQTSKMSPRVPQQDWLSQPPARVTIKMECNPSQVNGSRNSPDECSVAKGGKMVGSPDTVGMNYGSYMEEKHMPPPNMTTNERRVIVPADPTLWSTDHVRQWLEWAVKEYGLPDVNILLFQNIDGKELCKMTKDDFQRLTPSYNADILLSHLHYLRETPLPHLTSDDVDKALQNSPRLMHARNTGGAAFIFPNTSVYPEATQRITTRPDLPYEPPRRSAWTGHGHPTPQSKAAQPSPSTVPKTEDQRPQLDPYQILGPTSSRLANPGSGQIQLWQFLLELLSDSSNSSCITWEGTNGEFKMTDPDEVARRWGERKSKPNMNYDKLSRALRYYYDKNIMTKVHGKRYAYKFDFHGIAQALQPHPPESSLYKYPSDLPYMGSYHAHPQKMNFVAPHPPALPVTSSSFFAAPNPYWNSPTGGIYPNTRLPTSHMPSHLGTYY
In outline: as §1

The next assay has as its target ELF1 (Homo sapiens, UniProt P32519 1-619). The method in brief: as §1
The next assay has as its target T5, EHF (Homo sapiens, UniProt Q9NZC4 1-300).
T5 sequence: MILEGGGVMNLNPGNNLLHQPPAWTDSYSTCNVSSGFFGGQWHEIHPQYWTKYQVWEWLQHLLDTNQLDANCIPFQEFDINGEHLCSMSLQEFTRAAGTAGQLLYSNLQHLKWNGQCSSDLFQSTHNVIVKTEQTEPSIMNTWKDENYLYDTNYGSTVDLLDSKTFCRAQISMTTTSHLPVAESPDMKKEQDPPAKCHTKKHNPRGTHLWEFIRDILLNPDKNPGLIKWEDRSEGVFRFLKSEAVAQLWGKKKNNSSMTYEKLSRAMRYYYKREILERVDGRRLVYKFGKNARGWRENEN
The method in brief:
as §1

The next assay has as its target SPI1 (Homo sapiens, UniProt P17947 1-270). The method in brief:
as §1

A further assay addresses SPIB (Homo sapiens, UniProt Q01892 1-262). In outline:
as §1

A further assay addresses T6, ELK3 (Homo sapiens, UniProt P41970 1-407).
T6 sequence: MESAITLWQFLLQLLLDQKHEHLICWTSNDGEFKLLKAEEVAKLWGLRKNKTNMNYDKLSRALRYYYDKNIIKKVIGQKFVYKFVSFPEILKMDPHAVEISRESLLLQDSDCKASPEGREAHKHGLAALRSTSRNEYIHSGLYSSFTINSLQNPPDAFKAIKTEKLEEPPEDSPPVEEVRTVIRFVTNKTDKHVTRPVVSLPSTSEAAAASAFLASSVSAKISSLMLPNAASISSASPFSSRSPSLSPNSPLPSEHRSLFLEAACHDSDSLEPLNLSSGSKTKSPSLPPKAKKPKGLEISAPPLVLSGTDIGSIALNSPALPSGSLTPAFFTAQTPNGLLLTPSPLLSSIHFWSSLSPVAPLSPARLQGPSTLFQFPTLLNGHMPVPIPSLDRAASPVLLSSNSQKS
In outline:
as §1

Chain of SPIB (Q01892 whole entry): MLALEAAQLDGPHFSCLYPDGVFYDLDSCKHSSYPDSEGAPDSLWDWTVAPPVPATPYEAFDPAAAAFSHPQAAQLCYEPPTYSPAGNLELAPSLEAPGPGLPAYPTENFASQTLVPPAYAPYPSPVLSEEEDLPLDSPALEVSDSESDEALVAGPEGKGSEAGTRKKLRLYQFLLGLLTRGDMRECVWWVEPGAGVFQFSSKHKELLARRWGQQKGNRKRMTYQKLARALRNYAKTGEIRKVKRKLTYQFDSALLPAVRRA
Chain of ELF1 (P32519 whole entry): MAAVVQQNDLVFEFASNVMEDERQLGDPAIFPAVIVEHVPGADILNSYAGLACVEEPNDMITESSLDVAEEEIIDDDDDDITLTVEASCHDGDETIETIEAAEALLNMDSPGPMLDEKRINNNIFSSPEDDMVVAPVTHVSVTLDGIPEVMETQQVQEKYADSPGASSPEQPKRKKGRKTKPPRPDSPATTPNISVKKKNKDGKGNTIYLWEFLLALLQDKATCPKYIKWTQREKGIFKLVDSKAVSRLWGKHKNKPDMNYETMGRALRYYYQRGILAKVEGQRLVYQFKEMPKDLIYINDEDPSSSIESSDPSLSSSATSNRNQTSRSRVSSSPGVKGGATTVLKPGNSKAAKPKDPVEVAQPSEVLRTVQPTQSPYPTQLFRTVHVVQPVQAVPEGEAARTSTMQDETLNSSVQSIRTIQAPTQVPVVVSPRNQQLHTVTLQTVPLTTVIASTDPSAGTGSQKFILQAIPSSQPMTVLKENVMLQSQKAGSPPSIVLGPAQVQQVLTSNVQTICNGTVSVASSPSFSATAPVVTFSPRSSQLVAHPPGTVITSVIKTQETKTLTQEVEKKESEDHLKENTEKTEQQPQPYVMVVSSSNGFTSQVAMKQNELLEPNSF

With GCCTCT, the binding signal in the assay with FLI1 was 1.39 fold enrichment (6-mer frequency, TF over GST control); with ELK1, 1.38 fold enrichment (6-mer frequency, TF over GST control); with GABPA, 1.37 fold enrichment (6-mer frequency, TF over GST control); with ERG, 1.35 fold enrichment (6-mer frequency, TF over GST control); with ELF1, 1.36 fold enrichment (6-mer frequency, TF over GST control); with EHF, 1.29 fold enrichment (6-mer frequency, TF over GST control). Moreover, the binding signal is 1.31 fold enrichment (6-mer frequency, TF over GST control) with SPI1; 1.42 fold enrichment (6-mer frequency, TF over GST control) with SPIB; 1.32 fold enrichment (6-mer frequency, TF over GST control) with ELK3.
As for TAGCCC, the binding signal was 1.23 fold enrichment (6-mer frequency, TF over GST control) in the assay with FLI1; 1.18 fold enrichment (6-mer frequency, TF over GST control) with ELK1; 1.12 fold enrichment (6-mer frequency, TF over GST control) with GABPA; 1.12 fold enrichment (6-mer frequency, TF over GST control) with ERG; 1.08 fold enrichment (6-mer frequency, TF over GST control) with ELF1; 1.21 fold enrichment (6-mer frequency, TF over GST control) in the assay with EHF. Besides, the binding signal with SPI1 was 1.13 fold enrichment (6-mer frequency, TF over GST control); with SPIB it was 1.16 fold enrichment (6-mer frequency, TF over GST control); with ELK3, 1.24 fold enrichment (6-mer frequency, TF over GST control).
Consider CTAGAT, for which the binding signal with FLI1 is 1.13 fold enrichment (6-mer frequency, TF over GST control); in the assay with ELK1, 1.18 fold enrichment (6-mer frequency, TF over GST control); in the assay with GABPA it was 1.23 fold enrichment (6-mer frequency, TF over GST control); with ERG it was 1.12 fold enrichment (6-mer frequency, TF over GST control); in the assay with ELF1 it was 1.15 fold enrichment (6-mer frequency, TF over GST control); with EHF, 1.17 fold enrichment (6-mer frequency, TF over GST control). For the same sequence, the binding signal with SPI1 is 1.2 fold enrichment (6-mer frequency, TF over GST control); in the assay with SPIB, 1.17 fold enrichment (6-mer frequency, TF over GST control); with ELK3, 1.16 fold enrichment (6-mer frequency, TF over GST control).
With CTAACC, the binding signal with FLI1 was 1.12 fold enrichment (6-mer frequency, TF over GST control); with ELK1, 1.23 fold enrichment (6-mer frequency, TF over GST control); with GABPA, 1.09 fold enrichment (6-mer frequency, TF over GST control); with ERG, 1.16 fold enrichment (6-mer frequency, TF over GST control); with ELF1 it was 1.12 fold enrichment (6-mer frequency, TF over GST control); with EHF, 1.17 fold enrichment (6-mer frequency, TF over GST control). Further, the binding signal in the assay with SPI1 was 1.14 fold enrichment (6-mer frequency, TF over GST control); with SPIB, 1.08 fold enrichment (6-mer frequency, TF over GST control); with ELK3, 1.29 fold enrichment (6-mer frequency, TF over GST control).
On to ACTAAT, for which the binding signal in the assay with FLI1 is 1.33 fold enrichment (6-mer frequency, TF over GST control); with ELK1, 1.27 fold enrichment (6-mer frequency, TF over GST control); in the assay with GABPA it was 1.23 fold enrichment (6-mer frequency, TF over GST control); with ERG, 1.2 fold enrichment (6-mer frequency, TF over GST control); with ELF1, 1.33 fold enrichment (6-mer frequency, TF over GST control); with EHF, 1.37 fold enrichment (6-mer frequency, TF over GST control). The binding signal with SPI1 was 1.28 fold enrichment (6-mer frequency, TF over GST control); in the assay with SPIB, 1.39 fold enrichment (6-mer frequency, TF over GST control); with ELK3, 1.37 fold enrichment (6-mer frequency, TF over GST control).
With TTGCTT, the binding signal with FLI1 was 1.32 fold enrichment (6-mer frequency, TF over GST control); with ELK1, 1.15 fold enrichment (6-mer frequency, TF over GST control); in the assay with GABPA, 1.36 fold enrichment (6-mer frequency, TF over GST control); in the assay with ERG, 1.3 fold enrichment (6-mer frequency, TF over GST control); in the assay with ELF1, 1.21 fold enrichment (6-mer frequency, TF over GST control); with EHF, 1.2 fold enrichment (6-mer frequency, TF over GST control). Also, the binding signal with SPI1 was 1.29 fold enrichment (6-mer frequency, TF over GST control); in the assay with SPIB it was 1.35 fold enrichment (6-mer frequency, TF over GST control); in the assay with ELK3, 1.26 fold enrichment (6-mer frequency, TF over GST control).
For GGGCCT, the binding signal with FLI1 is 1.26 fold enrichment (6-mer frequency, TF over GST control); in the assay with ELK1 it was 1.29 fold enrichment (6-mer frequency, TF over GST control); with GABPA it was 1.3 fold enrichment (6-mer frequency, TF over GST control); with ERG, 1.16 fold enrichment (6-mer frequency, TF over GST control); in the assay with ELF1 it was 1.27 fold enrichment (6-mer frequency, TF over GST control); in the assay with EHF, 1.27 fold enrichment (6-mer frequency, TF over GST control). Moreover, the binding signal with SPI1 was 1.15 fold enrichment (6-mer frequency, TF over GST control); with SPIB it was 1.23 fold enrichment (6-mer frequency, TF over GST control); with ELK3 it was 1.32 fold enrichment (6-mer frequency, TF over GST control).
As to TCTCCA, the binding signal with FLI1 was 1.52 fold enrichment (6-mer frequency, TF over GST control); in the assay with ELK1 it was 1.46 fold enrichment (6-mer frequency, TF over GST control); with GABPA, 1.56 fold enrichment (6-mer frequency, TF over GST control); in the assay with ERG, 1.37 fold enrichment (6-mer frequency, TF over GST control); with ELF1, 1.43 fold enrichment (6-mer frequency, TF over GST control); in the assay with EHF, 1.55 fold enrichment (6-mer frequency, TF over GST control). For the same sequence, the binding signal with SPI1 was 1.57 fold enrichment (6-mer frequency, TF over GST control); in the assay with SPIB, 1.44 fold enrichment (6-mer frequency, TF over GST control); with ELK3, 1.59 fold enrichment (6-mer frequency, TF over GST control).
